Test results reported in the supplement of paper PMC10849652.
Of roughly 7,900 targets only a part is listed; those with a hit were picked by preference. About 0.6% of all pairs of compound and target were hits. A number with no mark means an inactive call.

Legend:
Assay in all cases: log2 fold change, soluble protein after heating vs DMSO (PISA); higher = thermal stabilisation; K562 cells, 10 uM, 30 min; active = over 0.2 and 3.5 SD of the protein, either way, in both replicates (recomputed)
[1] = compound: CC1=C(C=C(C=C1)NC(=O)C2=CC(=CC=C2)C(C)(C)C#N)NC3=CC4=C(C=C3)N=CN(C4=O)C
Method in brief: (§1)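 Aliquots of K562 cells (2×10^6 cells/mL) treated with 10 μM compound for 30 min were heated for 3 min over 48°C-58°C. After pooling and extraction in PBS with 0.5% NP-40 at 4°C, soluble protein from a 21,000xg, 90 min spin was quantified by TMTpro 16plex LC-MS/MS with channel sums equalised. Thermal stability is expressed against control samples, from duplicates, as a log2 fold change.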

[2] = compound: CC1=C(C=C(C=C1)NC(=O)C2=CC(=CC=C2)N(C)C)NC(=O)C3=CC=C(C=C3)O
Method in brief: as §1

[3] = compound: CC1=CC=C(C=C1)SC2=C3C=C(SC3=CN=C2)C(=O)N
Method in brief: as §1

[4] = compound: CC1=NC(=CC=C1)C2=C(N=C(N2)C(C)(C)C)C3=CC4=NC=CN=C4C=C3
Method in brief: as §1

Nexturastat A = compound: CCCCN(Cc1ccc(C(=O)NO)cc1)C(=O)Nc1ccccc1 [Nexturastat A]
Method in brief: as §1

vemurafenib = compound: CCCS(=O)(=O)Nc1ccc(F)c(C(=O)c2c[nH]c3ncc(-c4ccc(Cl)cc4)cc23)c1F [vemurafenib]
Method in brief: as §1

[5] = compound: CCCS(=O)(=O)Nc1ccc(F)c(C(=O)c2c[nH]c3ncc(Cl)cc23)c1F
Method in brief: as §1

[6] = compound: CCCc1cc(C)[nH]c(=O)c1CNC(=O)c1cc(-c2ccnc(N3CCN(C)CC3)c2)cc2c1cnn2C(C)C
Method in brief: as §1

givinostat = compound: CCN(CC)Cc1ccc2cc(COC(=O)Nc3ccc(C(=O)NO)cc3)ccc2c1 [givinostat]
Method in brief: as §1

barasertib = compound: CCN(CCCOc1ccc2c(Nc3cc(CC(=O)Nc4cccc(F)c4)[nH]n3)ncnc2c1)CCOP(=O)(O)O [barasertib]
Method in brief: as §1

[7] = compound: CC[C@@H]1C(=O)N(C)c2cnc(Nc3ccc(C(=O)NC4CCN(C)CC4)cc3OC)nc2N1C1CCCC1
Method in brief: as §1

volasertib = compound: CC[C@@H]1C(=O)N(C)c2cnc(Nc3ccc(C(=O)N[C@H]4CC[C@H](N5CCN(CC6CC6)CC5)CC4)cc3OC)nc2N1C(C)C [volasertib]
Method in brief: as §1

[8] = compound: CC[C@H](C)N1C=C(C2=C(C=C(C=C21)C3=CN=C(C=C3)N4CCNCC4)C(=O)NCC5=C(C=C(NC5=O)C)C)C
Method in brief: as §1

epoxomicin = compound: CC[C@H](C)[C@@H](C(=O)N[C@@H]([C@@H](C)O)C(=O)N[C@@H](CC(C)C)C(=O)[C@]1(CO1)C)NC(=O)[C@H]([C@@H](C)CC)N(C)C(=O)C [epoxomicin]
Method in brief: as §1

[9] = compound: CCn1c(C(=O)N(C2CC2)C2CC2)cc2c3c(ncn3C)c(Nc3cc(C)n(C)n3)nc21
Method in brief: as §1

[10] = compound: CCn1cc(-c2ccnc3[nH]c(-c4cccc(CN(C)C)c4)cc23)c(-c2ccc(NC(=O)N(C)C)cc2)n1
Method in brief: as §1

[11] = compound: CN(C)CC(=O)Nc1ccc2[nH]c(=O)c3ccccc3c2c1
Method in brief: as §1

rosiglitazone = compound: CN(CCOC1=CC=C(C=C1)C[C@H]2C(=O)NC(=O)S2)C3=CC=CC=N3 (racemic) [rosiglitazone]
Method in brief: as §1

[12] = compound: CN1C2=C(C3=C1C(=O)N(N=C3)CC4=CC(=CC=C4)N)SC(=C2)S(=O)C
Method in brief: as §1

[13] = compound: CN1CCC(CNc2ccc3ncc(-c4cccc(OC(F)(F)F)c4)n3n2)CC1
Method in brief: as §1

Sequence of UniProt O15400 (O15400 whole entry, looked up): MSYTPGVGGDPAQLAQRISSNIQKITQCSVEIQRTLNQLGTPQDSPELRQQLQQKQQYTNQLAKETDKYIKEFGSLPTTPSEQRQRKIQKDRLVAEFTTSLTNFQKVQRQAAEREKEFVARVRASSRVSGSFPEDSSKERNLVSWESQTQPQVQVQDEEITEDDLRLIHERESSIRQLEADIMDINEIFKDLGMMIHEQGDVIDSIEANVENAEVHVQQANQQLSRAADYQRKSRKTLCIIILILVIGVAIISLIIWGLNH
Sequence of UniProt P51692 (P51692 whole entry, looked up): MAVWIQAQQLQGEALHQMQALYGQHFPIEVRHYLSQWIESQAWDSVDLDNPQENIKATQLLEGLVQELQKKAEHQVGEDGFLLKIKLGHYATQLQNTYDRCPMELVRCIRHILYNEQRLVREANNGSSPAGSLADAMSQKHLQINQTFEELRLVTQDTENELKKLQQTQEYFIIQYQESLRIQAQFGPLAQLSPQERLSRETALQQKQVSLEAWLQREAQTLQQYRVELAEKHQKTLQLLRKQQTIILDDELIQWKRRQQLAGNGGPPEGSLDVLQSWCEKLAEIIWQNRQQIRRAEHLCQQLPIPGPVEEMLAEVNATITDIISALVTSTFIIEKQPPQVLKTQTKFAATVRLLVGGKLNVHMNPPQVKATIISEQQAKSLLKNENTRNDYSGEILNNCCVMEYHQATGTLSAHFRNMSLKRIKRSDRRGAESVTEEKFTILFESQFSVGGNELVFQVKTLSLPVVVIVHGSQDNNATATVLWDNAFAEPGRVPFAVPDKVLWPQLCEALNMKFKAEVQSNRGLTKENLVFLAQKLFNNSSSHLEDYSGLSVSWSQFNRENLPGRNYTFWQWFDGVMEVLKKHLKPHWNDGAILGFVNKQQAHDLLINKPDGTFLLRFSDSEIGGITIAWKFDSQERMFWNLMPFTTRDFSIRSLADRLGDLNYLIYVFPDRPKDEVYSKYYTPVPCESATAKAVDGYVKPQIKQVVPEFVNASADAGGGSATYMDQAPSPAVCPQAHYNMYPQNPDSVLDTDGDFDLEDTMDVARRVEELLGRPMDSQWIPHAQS
Sequence of UniProt Q96DI7 (Q96DI7 whole entry, looked up): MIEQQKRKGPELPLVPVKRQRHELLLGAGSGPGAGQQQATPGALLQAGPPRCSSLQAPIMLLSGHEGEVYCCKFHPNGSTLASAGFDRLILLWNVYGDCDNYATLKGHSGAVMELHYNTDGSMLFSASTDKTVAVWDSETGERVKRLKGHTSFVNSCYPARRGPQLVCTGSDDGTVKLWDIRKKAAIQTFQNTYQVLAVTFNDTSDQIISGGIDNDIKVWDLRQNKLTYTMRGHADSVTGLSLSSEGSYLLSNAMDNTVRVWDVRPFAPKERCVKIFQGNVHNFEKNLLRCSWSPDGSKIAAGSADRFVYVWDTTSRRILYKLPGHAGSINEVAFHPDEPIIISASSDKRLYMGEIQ
Sequence of UniProt O75494 (O75494 whole entry, looked up): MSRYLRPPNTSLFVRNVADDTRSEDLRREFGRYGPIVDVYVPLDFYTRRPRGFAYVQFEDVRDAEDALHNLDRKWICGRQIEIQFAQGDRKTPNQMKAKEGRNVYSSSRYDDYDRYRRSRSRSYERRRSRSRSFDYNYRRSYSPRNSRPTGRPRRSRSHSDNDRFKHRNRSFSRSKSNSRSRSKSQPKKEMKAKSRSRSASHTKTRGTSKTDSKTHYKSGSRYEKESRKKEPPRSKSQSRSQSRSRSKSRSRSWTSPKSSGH
Sequence of UniProt Q9H4L7 (Q9H4L7 whole entry, looked up): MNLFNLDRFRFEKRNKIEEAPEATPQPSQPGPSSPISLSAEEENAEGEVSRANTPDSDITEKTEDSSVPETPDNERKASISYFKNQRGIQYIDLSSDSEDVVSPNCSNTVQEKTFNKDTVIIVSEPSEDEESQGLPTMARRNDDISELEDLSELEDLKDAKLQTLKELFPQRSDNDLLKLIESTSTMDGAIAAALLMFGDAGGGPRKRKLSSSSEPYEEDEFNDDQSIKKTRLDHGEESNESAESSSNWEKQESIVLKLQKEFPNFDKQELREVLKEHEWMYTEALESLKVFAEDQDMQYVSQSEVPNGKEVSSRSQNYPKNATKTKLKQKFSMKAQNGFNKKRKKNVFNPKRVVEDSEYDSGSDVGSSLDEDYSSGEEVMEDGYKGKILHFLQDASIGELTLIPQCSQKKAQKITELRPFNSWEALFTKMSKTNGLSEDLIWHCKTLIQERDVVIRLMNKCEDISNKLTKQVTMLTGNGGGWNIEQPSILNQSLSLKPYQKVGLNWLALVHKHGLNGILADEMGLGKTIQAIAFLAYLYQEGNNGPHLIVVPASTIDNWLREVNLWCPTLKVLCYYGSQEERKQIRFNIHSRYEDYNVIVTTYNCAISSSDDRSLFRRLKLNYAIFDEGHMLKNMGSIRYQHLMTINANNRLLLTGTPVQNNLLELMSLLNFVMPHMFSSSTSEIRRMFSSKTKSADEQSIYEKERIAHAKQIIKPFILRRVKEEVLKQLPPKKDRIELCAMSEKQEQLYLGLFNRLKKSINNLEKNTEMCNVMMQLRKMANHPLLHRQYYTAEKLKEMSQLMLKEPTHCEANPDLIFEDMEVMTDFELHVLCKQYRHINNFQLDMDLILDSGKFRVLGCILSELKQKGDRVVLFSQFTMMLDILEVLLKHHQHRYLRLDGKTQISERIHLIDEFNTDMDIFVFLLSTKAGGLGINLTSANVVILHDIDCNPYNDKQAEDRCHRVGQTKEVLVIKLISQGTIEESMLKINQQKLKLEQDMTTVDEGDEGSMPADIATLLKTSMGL
Sequence of UniProt Q9UNL2 (Q9UNL2 whole entry, looked up): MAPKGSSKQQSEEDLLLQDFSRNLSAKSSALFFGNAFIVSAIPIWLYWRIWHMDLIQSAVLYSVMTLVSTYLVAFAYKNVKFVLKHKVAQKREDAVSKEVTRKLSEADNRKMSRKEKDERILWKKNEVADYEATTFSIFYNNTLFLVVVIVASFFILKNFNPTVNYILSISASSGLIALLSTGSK
Sequence of UniProt Q8TCT7 (Q8TCT7 whole entry, looked up): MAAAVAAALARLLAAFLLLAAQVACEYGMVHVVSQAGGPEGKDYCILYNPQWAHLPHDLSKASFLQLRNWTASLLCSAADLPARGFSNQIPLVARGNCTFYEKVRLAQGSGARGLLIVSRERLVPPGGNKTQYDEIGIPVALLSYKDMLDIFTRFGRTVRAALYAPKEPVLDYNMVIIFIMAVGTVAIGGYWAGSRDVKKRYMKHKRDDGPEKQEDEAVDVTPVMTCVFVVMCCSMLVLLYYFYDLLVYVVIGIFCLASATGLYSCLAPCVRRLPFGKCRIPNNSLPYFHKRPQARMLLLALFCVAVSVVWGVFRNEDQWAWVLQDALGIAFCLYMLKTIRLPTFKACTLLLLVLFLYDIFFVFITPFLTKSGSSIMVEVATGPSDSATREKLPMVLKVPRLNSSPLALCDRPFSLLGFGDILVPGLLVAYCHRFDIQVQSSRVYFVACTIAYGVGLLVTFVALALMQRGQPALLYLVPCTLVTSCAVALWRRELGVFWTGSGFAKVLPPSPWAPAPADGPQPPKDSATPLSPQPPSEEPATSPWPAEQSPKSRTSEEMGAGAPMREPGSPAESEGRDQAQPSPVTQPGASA
Sequence of UniProt O43615 (O43615 whole entry, looked up): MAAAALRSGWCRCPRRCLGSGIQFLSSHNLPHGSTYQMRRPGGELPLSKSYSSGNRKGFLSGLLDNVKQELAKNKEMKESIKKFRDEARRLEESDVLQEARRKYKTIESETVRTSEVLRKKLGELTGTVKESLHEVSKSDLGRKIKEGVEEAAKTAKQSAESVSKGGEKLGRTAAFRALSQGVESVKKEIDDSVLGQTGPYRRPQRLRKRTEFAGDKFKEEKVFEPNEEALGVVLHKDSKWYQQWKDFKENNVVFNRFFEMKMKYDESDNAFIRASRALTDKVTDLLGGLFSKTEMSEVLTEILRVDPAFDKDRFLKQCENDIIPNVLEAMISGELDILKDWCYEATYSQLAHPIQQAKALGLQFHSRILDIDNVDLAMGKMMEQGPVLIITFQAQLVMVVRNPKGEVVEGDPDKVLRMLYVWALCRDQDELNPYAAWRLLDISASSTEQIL
Sequence of UniProt P84103 (P84103 whole entry, looked up): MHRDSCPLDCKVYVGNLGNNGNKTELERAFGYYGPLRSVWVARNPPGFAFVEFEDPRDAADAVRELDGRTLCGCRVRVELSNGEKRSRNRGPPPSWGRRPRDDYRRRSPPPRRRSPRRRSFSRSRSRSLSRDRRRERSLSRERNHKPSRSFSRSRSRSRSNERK
Sequence of UniProt Q15005 (Q15005 whole entry, looked up): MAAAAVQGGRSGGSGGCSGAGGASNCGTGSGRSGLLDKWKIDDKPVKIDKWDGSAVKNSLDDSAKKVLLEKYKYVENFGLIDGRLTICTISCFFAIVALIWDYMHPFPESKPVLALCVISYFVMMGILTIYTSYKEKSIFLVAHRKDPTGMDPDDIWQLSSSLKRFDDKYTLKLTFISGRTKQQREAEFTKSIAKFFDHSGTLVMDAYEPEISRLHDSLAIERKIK
Sequence of UniProt P62318 (P62318 whole entry, looked up): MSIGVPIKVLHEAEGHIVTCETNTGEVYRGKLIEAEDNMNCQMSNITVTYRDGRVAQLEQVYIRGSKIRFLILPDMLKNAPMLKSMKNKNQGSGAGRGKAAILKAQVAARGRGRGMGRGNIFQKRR
Sequence of UniProt P04183 (P04183 whole entry, looked up): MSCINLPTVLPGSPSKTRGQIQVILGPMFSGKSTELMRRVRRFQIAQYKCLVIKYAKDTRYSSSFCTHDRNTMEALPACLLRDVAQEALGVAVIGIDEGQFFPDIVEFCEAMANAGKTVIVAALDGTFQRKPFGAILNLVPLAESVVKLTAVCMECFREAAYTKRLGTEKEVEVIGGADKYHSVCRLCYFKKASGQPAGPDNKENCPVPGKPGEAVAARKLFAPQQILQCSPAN
Sequence of UniProt P63165 (P63165 whole entry, looked up): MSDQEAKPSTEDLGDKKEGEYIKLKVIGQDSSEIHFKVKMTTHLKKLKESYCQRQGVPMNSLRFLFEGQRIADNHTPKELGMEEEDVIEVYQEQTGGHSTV

Target | log2 fold change [1] | log2 fold change [2] | log2 fold change [3] | log2 fold change [4] | log2 fold change (Nexturastat A) | log2 fold change (vemurafenib) | log2 fold change [5] | log2 fold change [6] | log2 fold change (givinostat) | log2 fold change (barasertib) | log2 fold change [7] | log2 fold change (volasertib) | log2 fold change [8] | log2 fold change (epoxomicin) | log2 fold change [9] | log2 fold change [10] | log2 fold change [11] | log2 fold change (rosiglitazone) | log2 fold change [12] | log2 fold change [13]
TK1 (UniProt P04183) | -0.035 | 0.001 | 0.01 | -0.004 | 0.014 | 0.003 | -0.012 | -0.095 | 0.011 | 0.011 | 0.039 | 0.062 | -0.039 | 0.084 | -0.015 | 0.001 | -0.009 | 0 | -0.075 | -0.046
SUMO1 (UniProt P63165) | -0.064 | -0.045 | 0.4 | 0.024 | -0.142 | -0.051 | 0.657 (active) | -0.071 | -0.172 | -0.055 | 0.034 | -0.035 | -0.046 | -0.011 | 0.088 | 0.015 | 0.021 | 0.002 | 0.038 | 0.007
SNRPD3 (UniProt P62318) | -0.03 | 0.031 | -0.048 | -0.079 | -0.023 | -0.015 | -0.102 | -0.126 | 0 | -0.039 | 0.194 | 0.134 | -0.058 | -0.037 | 0.005 | 0.058 | -0.07 | -0.047 | 0.001 | 0.198
TIMM44 (UniProt O43615) | 0.048 | -0.028 | 0.091 | 0.074 | -0.052 | -0.002 | 0.12 | -0.096 | -0.013 | 0.055 | -0.412 (active) | -0.57 (active) | -0.004 | 0.057 | -0.006 | -0.091 | 0.012 | 0.036 | -0.056 | -0.886 (active)
STAT3 (UniProt P40763) | 0.012 | 0.001 | -0.009 | -0.008 | 0.005 | 0.101 | 0.102 | 0.017 | 0.089 | 0.064 | -0.336 (active) | -0.767 (active) | 0.056 | 0.002 | -0.052 | -0.059 | 0.052 | 0.063 | -0.047 | -0.275 (active)
SNRNP40 (UniProt Q96DI7) | 0.01 | 0.001 | -0.06 | -0.023 | 0 | -0.027 | -0.046 | -0.037 | -0.035 | -0.04 | 0.067 | 0.059 | 0.026 | -0.05 | -0.018 | -0.033 | -0.012 | -0.001 | -0.029 | 0.261 (active)
STAT5B (UniProt P51692) | -0.165 | -0.102 | 0.222 | 0.111 | 0.014 | 0.046 | 0.08 | 0.101 | 0.145 | 0.113 | -0.221 | -0.333 | 0.36 | 0.004 | -0.037 | 0.052 | 0.105 | -0.003 | -0.063 | -0.045
SSR3 isoform 2 (UniProt Q9UNL2) | -0.032 | 0.123 | -0.014 | 0.022 | -0.103 | 0.11 | -0.011 | -0.075 | -0.042 | 0.017 | 0.05 | 0.059 | -0.075 | -0.054 | 0.062 | -0.069 | 0.087 | -0.002 | 0.056 | 0.195
SPPL2B (UniProt Q8TCT7) | -0.097 | 0.004 | 0.089 | 0.041 | 0.029 | -0.05 | -0.018 | 0.021 | 0.048 | 0 | 0.039 | 0 | -0.003 | -0.076 | -0.004 | 0.028 | 0.035 | -0.022 | 0.033 | -0.228
SRSF3 (UniProt P84103) | -0.019 | 0.047 | -0.208 | -0.103 | 0.124 | -0.064 | -0.173 | 0.047 | -0.029 | -0.093 | 0.198 | 0.313 | -0.075 | -0.213 | 0.028 | 0.189 | -0.139 | -0.115 | 0.18 | 0.233
SPCS2 (UniProt Q15005) | 0.011 | 0.004 | 0 | 0.3 | -0.052 | 0.075 | 0.058 | -0.011 | -0.009 | 0.025 | 0.018 | -0.006 | 0.02 | 0.091 | -0.067 | -0.009 | 0.038 | 0.029 | -0.078 | 0.005
STX7 (UniProt O15400) | -0.003 | 0.025 | -0.002 | 0.055 | -0.023 | -0.036 | 0 | 0 | -0.002 | -0.02 | -0.021 | 0.057 | -0.03 | -0.008 | 0.032 | 0.094 | -0.006 | -0.004 | 0.005 | -0.116
STK38 (UniProt Q15208) | 0.099 | -0.054 | 0.013 | 0.004 | -0.062 | 0.091 | 0.12 | 0.049 | 0.048 | 0.022 | -0.107 | -0.363 (active) | 0.106 | 0.035 | 0 | 0.003 | 0.059 | 0.05 | -0.005 | -0.068
SMARCAD1 isoform 2 (UniProt Q9H4L7) | 0.028 | -0.072 | -0.026 | 0.064 | -0.028 | 0.192 | 0.101 | 0.035 | 0.127 | 0.089 | -0.085 | -0.378 (active) | 0.057 | 0.046 | -0.055 | -0.1 | 0.04 | 0.071 | -0.037 | -0.1
SRSF10 (UniProt O75494) | -0.046 | 0.029 | -0.076 | -0.134 | 0.227 | -0.027 | -0.027 | 0.083 | 0.017 | -0.045 | 0.141 | 0.274 | -0.197 | -0.408 | 0.047 | 0.276 | -0.127 | -0.073 | 0.498 | 0.237
